Experimental findings from the supplement of paper PMC7858590 are described below.

In all, about 3,800 compounds were measured (“cell shape (eccentricity) Z-score vs DMSO control”: median about 1.1, lowest 2% from about -4.7 on). What follows is part of a selection rich in the lowest values, with near analogues and random picks from the rest.

This test deals with human monocyte-derived macrophages (M0). The test is described as follows: cell shape (eccentricity) Z-score vs DMSO control; higher = more elongated, M2-like morphology. The conditions noted are these: 20 µM; 24 h; macrophage state: M0 (M-CSF). On the procedure: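 Primary human monocyte-derived macrophages (M-CSF differentiated, pooled from 4 donors, 5000 cells/well in 384-well plates) were treated with each compound at 20 uM for 24 h, then fixed and stained with phalloidin/DAPI and imaged on an Opera Phenix (6 fields, about 1000 cells/well). Cell eccentricity was measured with CellProfiler, and a Z-score (t-test) was computed against 4 DMSO control wells in the same row. Negative values mean round (M1-like) cells and positive values mean elongated (M2-like) cells; the paper's hit cutoffs are Z <= -4 (M1) and Z >= 6 (M2). Scale: negative = round, M1-like.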
In the case of `CN1C(C(=O)Nc2ccccn2)C(=O)c2ccccc2S1(=O)=O` (centres undefined), the “cell shape (Z-score)” value was 1.33.
In the case of `N=C(NCCCCCCNC(=N)NC(=N)Nc1ccc(Cl)cc1)NC(=N)Nc1ccc(Cl)cc1`, the “cell shape (Z-score)” value is -6.88.
Next, `C=C1[C@H]2CC[C@@]3(C)[C@H](c4ccoc4)OC(=O)C[C@]13O[C@H]1C[C@H](O)C(C)(C)[C@H](CC(=O)OC)[C@]12C`: -1.66; `CC1(C)CC[C@]2(C(=O)O[C@@H]3O[C@H](CO)[C@@H](O)[C@H](O)[C@H]3O)CC[C@]3(C)C(=CCC4[C@@]5(C)C[C@@H](O)[C@H](O)[C@](C)(CO)C5CC[C@]43C)C2[C@@H]1O` (some centres undefined): 1.6.
With `OC(CN1CCNCC1)Cn1c2ccc(Br)cc2c2cc(Br)ccc21` (centres undefined), the “cell shape (Z-score)” value came to -4.09.
As for `O=C1NN(C(=O)Nc2ccc(Br)cc2)[C@@H](c2ccccc2)[C@@H]1c1ccccc1`, the “cell shape (Z-score)” value was found to be 1.43.
In the case of `COCCCCC(=NOCCN)c1ccc(C(F)(F)F)cc1`, the “cell shape (Z-score)” value was -14.7.
Turning to `CON=C(C(=O)NC1C(=O)N2C(C(=O)O)=C(CSc3nc(=O)c(=O)[nH]n3C)CSC12)c1csc(N)n1` (centres undefined), the “cell shape (Z-score)” value is -0.265.
For `Cc1cc(Nc2nc(N[C@@H](C)c3ncc(F)cn3)ncc2Cl)n[nH]1`, the “cell shape (Z-score)” value worked out at 7.45.
Turning to `C[C@@H]1O[C@@H](Oc2ccc(-c3coc4cc(O[C@@H]5O[C@@H](C)[C@H](O)[C@@H](O)[C@H]5O)cc(O)c4c3=O)cc2)[C@H](O)[C@H](O)[C@H]1O`, the “cell shape (Z-score)” value was -0.632.
As to `C=C1C(=O)OC2CC3(C)CCC=C(CO)C3CC12` (centres undefined), the “cell shape (Z-score)” value came to -3.71.
Next, `CC(=O)OCC(=O)[C@@]1(O)CCC2C3C[C@H](C)C4=CC(=O)C=CC4(C)C3[C@@H](O)CC21C` (some centres undefined): -2.52; `COC1=CC(=O)CC(C)C12Oc1cc(OC)cc(O)c1C2=O` (centres undefined): 1.27; `CC(C)(C)c1ccc(S(=O)(=O)NCc2ccc(C(=O)Nc3cccnc3)cc2)cc1`: 1.14.
In the case of `CC(C)(C)CC(C)(C)c1ccc(O)c(-n2nc3ccccc3n2)c1`, the “cell shape (Z-score)” value was -0.381.
Take `O=C(O)Cc1nn(Cc2nc3cc(C(F)(F)F)ccc3s2)c(=O)c2ccccc12`: the “cell shape (Z-score)” value was 1.57.
For the compound `CC(=O)C(C#N)C(=O)Nc1cc(Br)ccc1Br` (centres undefined), the “cell shape (Z-score)” value was -5.16.
Next, `CCCSc1ccc2[nH]c(NC(=O)OC)nc2c1`: -3.67; `COc1cc(C)c2c(c1C=O)Oc1c(c(C)c(O)c3c1C(O)OC3=O)OC2=O` (centres undefined): -1.59.
Regarding `COc1ccc2c(C)cc(=O)oc2c1`, the “cell shape (Z-score)” value amounted to 4.64.
Next, `Cc1cc(NS(=O)(=O)c2ccc(N)cc2)no1`: -8.11; `CC1OC(OC2C(CO)OC(OC(=O)[C@]34CCC(C)(C)CC3C3=CCC5[C@@]6(C)CC[C@H](OC7OC(C)C(OC8OCC(O)(COC9OCC(O)C(OC%10OCC(OC%11OCC(O)(CO)C%11O)C(O)C%10O)C9O)C8O)C(O)C7O)C(C)(C)C6CC[C@@]5(C)[C@]3(C)CC4)C(O)C2O)C(O)C(O)C1O` (some centres undefined): 2.74; `Oc1ccc(-c2nc(-c3ccc(F)cc3)c(-c3ccncc3)[nH]2)cc1`: -5.27.
In the case of `CC(CN(C)C)CN1c2ccccc2Sc2ccccc21` (centres undefined) it was -1.29.
For the compound `CC(C)CC1NC(=O)C2CCCN2C1=O` (centres undefined), the “cell shape (Z-score)” value was found to be 2.84.
With `CC1(C)C(=O)C=C[C@@]2(C)C1C=C[C@]1(C)C2CC[C@@]2(C)[C@H](c3ccoc3)OC(=O)[C@H]3O[C@]321` (some centres undefined), the “cell shape (Z-score)” value turned out to be 7.92.
Take `COC1=CC(=O)O[C@@H](/C=C/c2ccccc2)[C@@H]1O`: the “cell shape (Z-score)” value came to -1.25.
Next, `COc1c(OC)c(O)c2c(=O)c(O)c(-c3ccccc3)oc2c1OC`: 4.23.
On to `C=C(COC(=O)C(C)C)C1Oc2cc(C(C)=O)ccc2C1OC(=O)C(C)C` (centres undefined), for which the “cell shape (Z-score)” value worked out at 1.56.
Consider `CC(=O)Oc1cc2c(c(C)c1OC(C)=O)CC=C1[C@@]2(C)CC[C@@]2(C)C3C[C@](C)(C(=O)O)CC[C@]3(C)CC[C@]12C` (some centres undefined), for which the “cell shape (Z-score)” value is -13.8.
With `O=c1[nH]c2cc(Cl)ccc2c(O)c1-c1cccc(Oc2ccccc2)c1`, the “cell shape (Z-score)” value is -0.358.
Consider `CC(=O)OCC(=O)[C@H]1CCC2C3CC=C4C[C@@H](O)CC[C@]4(C)C3CC[C@@]21C` (some centres undefined), for which the “cell shape (Z-score)” value is 3.17.
Next, `CCN1CCN(c2cc3c(cc2F)c(=O)c(C(=O)O)cn3C2CC2)CC1`: -0.0252; `COc1ccc(C(=O)/C=C/c2ccccc2)cc1`: 3.14; `O=c1c(O)c(-c2ccccc2)oc2ccccc12`: 1.62.
With `O=C(Nc1ccc(C(=O)O)c(O)c1)c1ccccc1`, the “cell shape (Z-score)” value was 1.5.
For the compound `CC1OC(O[C@H]2[C@@H](O)C[C@@]3(C)C(CC[C@]4(C)C3CC=C3[C@@H]5CC(C)(C)CC[C@]5(C(=O)OC5OC(C)C(OC6OCC(OC7OCC(O)C(OC8OCC(O)C(O)C8O)C7O)C(O)C6O)C(O)C5O)CC[C@]34C)[C@]2(C)CO)C(O)C(OC2OC(CO)C(O)C(O)C2O)C1O` (some centres undefined), the “cell shape (Z-score)” value came to 0.13.
In the case of `Cc1cc(O)c(C=O)c2c1C(=O)Oc1c(C)c(O)c3c(c1O2)C(O)OC3=O` (centres undefined) it was 1.11; in that of `COC(=O)C(CCCNC(=N)N)NC(=O)CCCc1c(-c2ccccc2)[nH]c2c(F)cc(F)cc12` (centres undefined), 6.11; in that of `O=C(/C=C/c1ccccc1)CC(=O)/C=C/c1ccccc1`, -8.63.
`O=C(O)Cc1nn(Cc2ccc(Br)cc2F)c(=O)c2ccccc12`: the “cell shape (Z-score)” value was -4.79.
Next, `C=C1CCC2C(CC2(C)C)C(=O)CCC1O` (centres undefined): -1.93; `O=C(O)c1ccc(NCc2nc3cc4ccccc4cc3[nH]2)cc1`: 1.43.
In the case of `CC1(C)C(=O)C=C[C@@]2(C)C1CC(=O)[C@]1(C)C2CC[C@@]2(C)[C@H](c3ccoc3)OC(=O)[C@H]3O[C@]321` (some centres undefined), the “cell shape (Z-score)” value was -1.42.
